# In the supplement of paper PMC11624193, “Coupling cellular drug-target engagement to downstream pharmacology with CeTEAM” (Nature Communications, 2024):
# Structures can show the parent of a compound that is named as a salt. Values without a mark were called inactive.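 The calls were made as follows: active = log2 fold change beyond 2 SD from the library mean after excluding viability outliers; inactive = within 2 SD.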
# Target: PARP1 L713F-nLuc biosensor (HCT116) (UniProt P09874)
# Experiment: PARP1 L713F-nLuc/akaLuc ratio relative to DMSO control (biosensor stabilization) (fold change); higher = more PARP1 biosensor stabilization (target engagement / stabilizer), active = hit call of the paper
# Conditions: stock concentration (mM; final µM = stock mM x 1): 10; 24 h
# Sequence of PARP1 L713F-nLuc biosensor (HCT116) (P09874 whole entry L713F, looked up): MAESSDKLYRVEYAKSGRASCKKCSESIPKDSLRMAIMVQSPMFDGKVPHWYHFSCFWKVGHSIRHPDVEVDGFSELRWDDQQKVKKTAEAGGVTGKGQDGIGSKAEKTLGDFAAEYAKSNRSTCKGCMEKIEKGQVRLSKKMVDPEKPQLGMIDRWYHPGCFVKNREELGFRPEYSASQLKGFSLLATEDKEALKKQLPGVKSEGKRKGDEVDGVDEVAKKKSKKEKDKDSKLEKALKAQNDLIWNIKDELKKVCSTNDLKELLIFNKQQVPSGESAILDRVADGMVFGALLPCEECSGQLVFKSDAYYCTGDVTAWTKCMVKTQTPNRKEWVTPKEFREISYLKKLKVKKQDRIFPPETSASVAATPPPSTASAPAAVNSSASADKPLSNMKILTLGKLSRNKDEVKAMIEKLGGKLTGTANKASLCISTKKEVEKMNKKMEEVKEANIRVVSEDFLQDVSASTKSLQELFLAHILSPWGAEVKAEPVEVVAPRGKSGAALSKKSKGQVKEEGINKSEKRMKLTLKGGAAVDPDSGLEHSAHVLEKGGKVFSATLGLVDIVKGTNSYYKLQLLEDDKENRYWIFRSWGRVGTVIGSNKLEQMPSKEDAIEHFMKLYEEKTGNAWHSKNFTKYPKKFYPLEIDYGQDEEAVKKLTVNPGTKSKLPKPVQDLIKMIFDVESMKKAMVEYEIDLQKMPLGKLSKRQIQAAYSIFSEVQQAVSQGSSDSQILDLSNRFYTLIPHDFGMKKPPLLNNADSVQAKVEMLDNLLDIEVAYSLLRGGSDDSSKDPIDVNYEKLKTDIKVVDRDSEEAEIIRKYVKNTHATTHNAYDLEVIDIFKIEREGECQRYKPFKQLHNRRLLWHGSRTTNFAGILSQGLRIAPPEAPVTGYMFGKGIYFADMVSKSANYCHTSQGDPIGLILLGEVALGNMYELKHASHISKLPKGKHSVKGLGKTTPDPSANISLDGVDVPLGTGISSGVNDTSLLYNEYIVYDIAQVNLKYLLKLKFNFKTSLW
row,SMILES,PARP1 L713F-nLuc/akaLuc ratio
1,O=S(=O)(NCCSSCCNS(=O)(=O)c1cc(Cl)ccc1Cl)c1cc(Cl)ccc1Cl,1.18
2,Cn1cc(-c2cn3nccc3c(-c3cnn([C@]4(CC#N)C[C@@H](C#N)C4)c3)n2)cn1 [Ropsacitinib],1.02
3,COc1cc(Nc2ncc3c(n2)-c2ccc(Cl)cc2C(c2c(F)cccc2OC)=NC3)ccc1C(=O)O [Alisertib (MLN8237)],1.12
4,CCS(=O)(=O)N1CC(CC#N)(n2cc(-c3ncnc4[nH]ccc34)cn2)C1 [Baricitinib (phosphate)],1.19
5,CN(C)C(=N)NC(=N)N [Metformin HCl],0.701
6,CCC(Sc1nnc2c(n1)[nH]c1ccccc12)C(=O)N1c2ccccc2Sc2ccccc21 (configuration not stated) [Inauhzin],0.33 (active)
7,Cc1cc(Nc2nc(N[C@@H](C)c3ncc(F)cn3)ncc2Cl)[nH]n1,0.882
8,CN(C)C(=N)NC(=N)N [Metformin (hydrochloride)],0.94
9,Cc1[nH]nc(C(F)(F)F)c1Cc1sc2c(c1C(=O)N1C[C@](C)(O)CO1)c(=O)n(C)c(=O)n2C(C)C,0.93
10,COc1ccc(-n2c(SCCCN3C(=O)c4cccc5cccc(c45)C3=O)nnc2-c2ccncc2)cc1,0.933
11,O=C1NC(=O)/C(=C\c2cccc(C(F)(F)F)c2)S1,0.962
12,Cn1cnc2c(F)c(Nc3ccc(Br)cc3Cl)c(C(=O)NOCCO)cc21 [Selumetinib (AZD6244)],0.465
13,O=C(Nc1ccccc1-c1cn2c(CN3CCNCC3)csc2n1)c1cnc2ccccc2n1 [SRT 1720 (Hydrochloride)],1.16
14,"O=c1ccoc2cc(O)cc(O)c12 [5,7-Dihydroxychromone]",1.02
15,C[C@H]1CCCN1Cc1nc2cc(NC(=O)c3ccc4c(cnn4C)c3)ccc2[nH]1,0.788
16,"O=C(c1ccc(F)c(F)c1Nc1ccc(I)cc1F)N1CC(O)([C@@H]2CCCCN2)C1 [Cobimetinib (GDC-0973, RG7420)]",0.687
17,N#CCNC(=O)c1ccc(-c2ccnc(Nc3ccc(N4CCOCC4)cc3)n2)cc1 [Momelotinib (CYT387)],0.585
18,O=C(O)c1cccc(CN2C(=O)/C(=C(\c3ccccc3)c3ccc(Cl)cc3)c3ccccc32)c1,1.18
19,CNC(=O)N1N=C(c2ccc(N3CCN(C)CC3)cc2)c2cc(OC)c(OC)cc2C[C@H]1C,1.27

row,SMILES,PARP1 L713F-nLuc/akaLuc ratio
1,NC(=O)c1cccc2[nH]c(-c3ccc(C4CCCN4)cc3F)nc12 (configuration not stated),4.24 (active)
2,Nc1[nH]c(=O)nc2c1ncn2[C@@H]1O[C@H](CO)[C@@H](O)[C@H]1O [Crotonoside],0.835
3,CCCCC(=O)OCC(=O)[C@]1(O)Cc2c(O)c3c(c(O)c2[C@@H](O[C@H]2C[C@H](NC(=O)C(F)(F)F)[C@H](O)[C@H](C)O2)C1)C(=O)c1c(OC)cccc1C3=O [Valrubicin],1.13
4,CC(C)N(CCC(=O)c1ccc2ccccc2c1)Cc1ccccc1,0.841
5,COCCNCc1ccc(-c2cc3nccc(Oc4ccc(NC(=O)C5(C(=O)Nc6ccc(F)cc6)CC5)cc4F)c3s2)nc1 [Sitravatinib (MGCD516)],1.48
6,CCOc1cccc2c1N[C@@H](c1ccc(C(=O)O)cc1)[C@H]1CC=C[C@@H]21 [LIN28 inhibitor LI71],0.616
7,Cc1cc(-c2ncc(CC(=O)Nc3ccc(-c4cnccn4)cn3)cc2C)ccn1,1.03
8,NC(=O)N1CCC(CC(=O)N2CCC([C@H]3c4ncc(Br)cc4CCc4cc(Cl)cc(Br)c43)CC2)CC1 [Lonafarnib],1.59
9,O=C(Nc1cnn2ccc(N3CCC[C@@H]3c3cc(F)ccc3F)nc12)N1CC[C@H](O)C1 [Larotrectinib (LOXO-101) sulfate],0.817
10,COc1c(CN)cc(CN)cc1OCCCN1Cc2ccccc2C1 [MS31 (trihydrochloride)],0.851
11,COC(=O)c1ccc2c(c1)[nH]c1ncnc(NCCCN3CCCCC3)c12,1.02
12,Cc1nc2sccn2c(=O)c1CCN1CCC(=C(c2ccccc2)c2ccc(F)cc2)CC1,1.01
13,Cc1cc(-c2ccccc2)cc(C(=O)NNS(=O)(=O)c2ccccc2)c1F,0.665
14,Oc1cc(O)c2c(c1)OC1(c3ccc(O)c(O)c3)Oc3cc(O)c4c(c3C2C1O)OC(c1ccc(O)c(O)c1)C(O)C4 (configuration not stated) [Procyanidin A1],1.43
15,CC[C@H](NC(=O)[C@H](C)NC)C(=O)N1C[C@@H](O)C[C@H]1Cc1c(-c2[nH]c3cc(F)ccc3c2C[C@@H]2C[C@H](O)CN2C(=O)[C@H](CC)NC(=O)[C@H](C)NC)[nH]c2cc(F)ccc12 [Birinapant],0.946
16,O=c1cc(-c2ccc(O[C@@H]3O[C@H](CO)[C@@H](O)[C@H](O)[C@H]3O)cc2)oc2cc(O)c([C@@H]3O[C@H](CO)[C@@H](O)[C@H](O)[C@H]3O[C@@H]3OC[C@H](O)[C@H](O)[C@H]3O)c(O)c12 [Vaccarin],0.723
17,C[C@H](Nc1cc(-c2cnn(C)c2)cc(Nc2cnccn2)n1)c1ccc(F)cc1 [Ilginatinib hydrochloride],0.281 (active)
18,O=C1/C(=C/c2ccc(O)c(Br)c2)CN(Cc2ccccc2)C/C1=C\c1ccc(O)c(Br)c1,0.985
